The source of these data is the supplement of paper PMC7724964.

T1: GNAZ 2-355 G-alpha (domain begin residue: 2, domain end residue: 355), P19086
T1 chain: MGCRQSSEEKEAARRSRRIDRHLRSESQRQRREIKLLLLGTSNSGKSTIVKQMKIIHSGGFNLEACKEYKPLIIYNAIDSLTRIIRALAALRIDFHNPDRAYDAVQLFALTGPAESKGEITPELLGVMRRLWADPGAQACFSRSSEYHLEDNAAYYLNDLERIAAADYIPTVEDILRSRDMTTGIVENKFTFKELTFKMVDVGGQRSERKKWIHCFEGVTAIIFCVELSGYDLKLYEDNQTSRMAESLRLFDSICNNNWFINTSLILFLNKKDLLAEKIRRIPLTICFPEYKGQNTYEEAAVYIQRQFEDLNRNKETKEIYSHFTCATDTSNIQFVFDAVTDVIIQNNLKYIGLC

T2: HOMER1 1-163 WH1 (domain begin residue: 1, domain end residue: 163), Q86YM7
T2 chain: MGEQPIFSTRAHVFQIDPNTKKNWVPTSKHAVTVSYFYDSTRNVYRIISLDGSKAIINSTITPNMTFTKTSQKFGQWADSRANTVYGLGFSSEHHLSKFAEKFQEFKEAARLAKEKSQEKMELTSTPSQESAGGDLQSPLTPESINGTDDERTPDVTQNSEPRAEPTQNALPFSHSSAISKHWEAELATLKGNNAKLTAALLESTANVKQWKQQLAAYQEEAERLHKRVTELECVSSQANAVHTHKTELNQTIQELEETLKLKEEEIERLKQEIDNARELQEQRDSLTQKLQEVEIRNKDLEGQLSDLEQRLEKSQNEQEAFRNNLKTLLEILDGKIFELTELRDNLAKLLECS

T3: GNA14 2-355 G-alpha (domain begin residue: 2, domain end residue: 355), O95837
T3 chain: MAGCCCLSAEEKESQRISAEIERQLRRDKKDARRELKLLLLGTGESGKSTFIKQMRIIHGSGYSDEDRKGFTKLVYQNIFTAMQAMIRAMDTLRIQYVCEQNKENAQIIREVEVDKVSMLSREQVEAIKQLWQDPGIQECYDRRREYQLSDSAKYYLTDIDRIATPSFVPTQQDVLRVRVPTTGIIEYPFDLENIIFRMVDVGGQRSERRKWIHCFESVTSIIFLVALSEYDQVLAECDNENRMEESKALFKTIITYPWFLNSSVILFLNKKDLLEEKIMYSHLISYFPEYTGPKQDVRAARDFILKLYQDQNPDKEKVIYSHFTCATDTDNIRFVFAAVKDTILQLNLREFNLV

T4: GNAQ 2-359 G-alpha (domain begin residue: 2, domain end residue: 359), P50148
T4 chain: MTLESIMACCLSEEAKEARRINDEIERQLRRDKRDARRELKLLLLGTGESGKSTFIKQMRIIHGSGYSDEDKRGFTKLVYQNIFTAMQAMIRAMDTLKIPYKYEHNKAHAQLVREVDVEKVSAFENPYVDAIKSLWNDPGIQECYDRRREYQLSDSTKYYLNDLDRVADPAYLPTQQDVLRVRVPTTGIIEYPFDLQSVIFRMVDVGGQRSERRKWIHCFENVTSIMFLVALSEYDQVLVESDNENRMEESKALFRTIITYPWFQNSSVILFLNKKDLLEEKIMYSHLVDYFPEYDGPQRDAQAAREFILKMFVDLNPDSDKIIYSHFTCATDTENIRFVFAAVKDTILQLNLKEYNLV

T5: HOMER2 1-111 WH1 (domain begin residue: 1, domain end residue: 111), Q9NSB8
T5 chain: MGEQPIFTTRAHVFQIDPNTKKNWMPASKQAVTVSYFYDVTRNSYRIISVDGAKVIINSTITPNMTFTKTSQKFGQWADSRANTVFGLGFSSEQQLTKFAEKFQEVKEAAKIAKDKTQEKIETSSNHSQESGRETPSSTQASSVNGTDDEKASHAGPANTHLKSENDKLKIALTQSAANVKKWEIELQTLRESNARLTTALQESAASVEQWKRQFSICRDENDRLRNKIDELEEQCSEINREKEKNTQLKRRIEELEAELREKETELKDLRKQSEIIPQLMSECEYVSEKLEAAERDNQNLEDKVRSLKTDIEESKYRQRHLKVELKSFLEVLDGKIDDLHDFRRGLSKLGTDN

T6: HNF4A 148-377 Hormone_recep (domain begin residue: 148, domain end residue: 377), P41235
T6 chain: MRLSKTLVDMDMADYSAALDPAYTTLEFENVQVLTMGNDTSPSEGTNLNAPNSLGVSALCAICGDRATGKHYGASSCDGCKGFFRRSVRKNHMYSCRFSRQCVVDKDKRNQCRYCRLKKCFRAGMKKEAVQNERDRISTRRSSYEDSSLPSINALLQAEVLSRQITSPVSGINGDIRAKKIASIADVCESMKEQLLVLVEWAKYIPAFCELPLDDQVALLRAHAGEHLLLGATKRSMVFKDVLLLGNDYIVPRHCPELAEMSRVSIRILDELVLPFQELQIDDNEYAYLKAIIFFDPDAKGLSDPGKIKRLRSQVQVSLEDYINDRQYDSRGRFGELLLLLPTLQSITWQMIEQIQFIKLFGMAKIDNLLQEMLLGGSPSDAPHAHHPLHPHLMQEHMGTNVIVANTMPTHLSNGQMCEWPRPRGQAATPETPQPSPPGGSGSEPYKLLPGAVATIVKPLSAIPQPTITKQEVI

T7: HOMER3 1-118 WH1 (domain begin residue: 1, domain end residue: 118), Q9NSC5
T7 chain: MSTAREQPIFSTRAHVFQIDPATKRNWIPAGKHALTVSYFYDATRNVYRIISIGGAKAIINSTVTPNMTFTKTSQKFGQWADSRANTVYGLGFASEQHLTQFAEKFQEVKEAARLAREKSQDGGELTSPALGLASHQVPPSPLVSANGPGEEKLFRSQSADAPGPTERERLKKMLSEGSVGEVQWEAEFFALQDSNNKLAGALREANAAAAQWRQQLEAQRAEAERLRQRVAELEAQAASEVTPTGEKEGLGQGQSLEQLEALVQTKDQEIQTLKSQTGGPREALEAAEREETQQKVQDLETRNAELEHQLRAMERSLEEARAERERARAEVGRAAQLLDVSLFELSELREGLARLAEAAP

GNAI1 2-354 G-alpha (domain begin residue: 2, domain end residue: 354), P63096, sequence (P63096 whole entry): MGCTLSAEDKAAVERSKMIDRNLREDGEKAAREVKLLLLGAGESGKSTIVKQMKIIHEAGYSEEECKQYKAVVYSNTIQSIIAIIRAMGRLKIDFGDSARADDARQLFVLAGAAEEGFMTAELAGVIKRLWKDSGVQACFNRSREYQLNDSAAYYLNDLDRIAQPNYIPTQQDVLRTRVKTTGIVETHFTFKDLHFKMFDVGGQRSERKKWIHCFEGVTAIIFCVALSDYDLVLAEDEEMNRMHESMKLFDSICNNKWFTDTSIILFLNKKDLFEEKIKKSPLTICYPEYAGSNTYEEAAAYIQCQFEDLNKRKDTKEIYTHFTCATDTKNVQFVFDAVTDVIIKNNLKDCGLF
HSPA8 394-614 HSP70 (domain begin residue: 394, domain end residue: 614), P11142, sequence (P11142 whole entry, looked up, tested part not stated): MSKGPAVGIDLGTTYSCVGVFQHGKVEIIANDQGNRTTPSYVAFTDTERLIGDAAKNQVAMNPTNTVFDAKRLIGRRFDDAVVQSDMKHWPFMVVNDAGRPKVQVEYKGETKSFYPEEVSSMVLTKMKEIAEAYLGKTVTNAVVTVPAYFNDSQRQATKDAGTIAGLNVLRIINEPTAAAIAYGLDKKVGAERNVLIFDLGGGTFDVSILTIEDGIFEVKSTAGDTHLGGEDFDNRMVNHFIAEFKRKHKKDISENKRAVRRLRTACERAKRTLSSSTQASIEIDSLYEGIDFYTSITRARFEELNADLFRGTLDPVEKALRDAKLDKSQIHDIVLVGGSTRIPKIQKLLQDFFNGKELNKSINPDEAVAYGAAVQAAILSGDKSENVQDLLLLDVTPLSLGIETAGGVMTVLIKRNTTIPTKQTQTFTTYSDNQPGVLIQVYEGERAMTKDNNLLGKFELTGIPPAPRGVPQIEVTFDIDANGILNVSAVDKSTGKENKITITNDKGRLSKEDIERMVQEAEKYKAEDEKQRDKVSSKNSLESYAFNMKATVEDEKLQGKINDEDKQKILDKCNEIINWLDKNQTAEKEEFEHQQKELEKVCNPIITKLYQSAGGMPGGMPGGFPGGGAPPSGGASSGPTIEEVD
HGS 1-154 VHS (domain begin residue: 1, domain end residue: 154), O14964, sequence (O14964 whole entry): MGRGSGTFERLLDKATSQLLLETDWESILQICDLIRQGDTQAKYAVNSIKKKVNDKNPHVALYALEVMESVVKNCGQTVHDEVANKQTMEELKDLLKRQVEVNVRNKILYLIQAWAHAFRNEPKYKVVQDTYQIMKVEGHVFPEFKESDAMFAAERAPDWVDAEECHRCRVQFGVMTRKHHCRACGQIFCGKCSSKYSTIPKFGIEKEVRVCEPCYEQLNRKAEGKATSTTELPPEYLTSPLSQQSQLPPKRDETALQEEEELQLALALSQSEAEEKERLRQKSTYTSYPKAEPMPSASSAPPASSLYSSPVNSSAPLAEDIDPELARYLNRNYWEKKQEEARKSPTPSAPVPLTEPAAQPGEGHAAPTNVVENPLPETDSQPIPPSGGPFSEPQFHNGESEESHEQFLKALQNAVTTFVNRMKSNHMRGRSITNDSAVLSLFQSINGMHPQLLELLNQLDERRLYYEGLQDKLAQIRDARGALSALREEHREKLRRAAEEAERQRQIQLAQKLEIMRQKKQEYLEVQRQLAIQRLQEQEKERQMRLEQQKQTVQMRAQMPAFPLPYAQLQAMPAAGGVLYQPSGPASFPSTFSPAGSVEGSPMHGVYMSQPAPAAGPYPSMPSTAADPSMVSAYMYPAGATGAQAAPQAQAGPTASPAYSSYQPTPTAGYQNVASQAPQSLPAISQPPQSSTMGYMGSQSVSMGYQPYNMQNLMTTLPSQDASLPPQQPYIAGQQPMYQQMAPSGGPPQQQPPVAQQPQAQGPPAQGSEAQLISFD

The target of one test is T1, GNAZ 2-355 G-alpha (domain begin …. Briefly: phage ELISA signal ratio (GST-PRM binding over GST background); higher = stronger binding of peptide-phage to the PRM. A digest of the protocol:
(§1)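 Approximately 48 individual clones from selection rounds 4 and 5 were tested by phage ELISA, and those scoring positive were sequenced. They came from five rounds of selecting an M13 phage library of randomized, cysteine-free, glycine-flanked hexadecapeptides on the gene-8 major coat protein against human peptide recognition domains fused to the C-terminus of glutathione S-transferase (GST) in 96-well plates. Each figure in the table is the ELISA signal on the GST-domain fusion relative to the signal on GST alone.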
For the molecule MPFDHWTMDDVEMLVL, the “phage ELISA signal ratio” value was determined as 17.5.
For GNHIWYWDQDEKLLEL, the “phage ELISA signal ratio” value stood at 30.4.
On the same count and under the same terms, for WSLMDDVSPWWEMEQI the value was 20.5; for DVPPLWMMAEYSFPWE, 5.11; for EWSWSDSMHQFMNENT, 27.6.
The same measure, in the same setting: for SMEWWSKGDVSLIDIS the value was 4.45; for DMTRAVFWEFWDHLDV, 7.78; for VSYEWWMPGDTQMMEV, 11.2.
On the same count and under the same terms, then HAWWYNENLDQWVDTS, with 16.7.
For the molecule WVWDYSQDQWVPASVQ, the “phage ELISA signal ratio” value is 17.2.
On the same count and under the same terms, then QWEFEHDATLLVLEQM, with 26.5; and PQQHFWEMDVPMIQLW, with 8.66.
HDVEPIWSMPWWQMDY: the “phage ELISA signal ratio” value worked out at 17.6.
Turning to DVEPLWSQWVTWDWQE, the “phage ELISA signal ratio” value worked out at 11.1.
On to PGSENEAEYWFNIMRQ, for which the “phage ELISA signal ratio” value amounted to 19.7.
Same read-out and setting: then WETWFEQKEVLIDAYY, with 14.6; and HEEGMAEQWFWLHFAP, with 11.9.
As to QWPTYSQWMTRDEILI, the “phage ELISA signal ratio” value was determined as 3.11.
In the case of NEWDIPLLDLTMLPWA, the “phage ELISA signal ratio” value worked out at 8.79.
The same measure, in the same setting: then EDSGLEWFMQWSHGYV, with 13.9.
For MLPFQDWYTQDDVLMN, the “phage ELISA signal ratio” value came out at 17.6.
For the molecule WRWDEYDHQFVEEVQM, the “phage ELISA signal ratio” value stood at 25.2.
Still for that read-out and setting: then SPPQDVPPLWEYYHIW, with 32.1.

The target of a further test is HSPA9 438-651 HSP70 (domain begin residue: 438, domain end residue: 651), P38646. The test is described as above. The procedure, abridged: as §1
HSPA9 438-651 HSP70 (domain begin residue: 438, domain end residue: 651), P38646, sequence (P38646 whole entry): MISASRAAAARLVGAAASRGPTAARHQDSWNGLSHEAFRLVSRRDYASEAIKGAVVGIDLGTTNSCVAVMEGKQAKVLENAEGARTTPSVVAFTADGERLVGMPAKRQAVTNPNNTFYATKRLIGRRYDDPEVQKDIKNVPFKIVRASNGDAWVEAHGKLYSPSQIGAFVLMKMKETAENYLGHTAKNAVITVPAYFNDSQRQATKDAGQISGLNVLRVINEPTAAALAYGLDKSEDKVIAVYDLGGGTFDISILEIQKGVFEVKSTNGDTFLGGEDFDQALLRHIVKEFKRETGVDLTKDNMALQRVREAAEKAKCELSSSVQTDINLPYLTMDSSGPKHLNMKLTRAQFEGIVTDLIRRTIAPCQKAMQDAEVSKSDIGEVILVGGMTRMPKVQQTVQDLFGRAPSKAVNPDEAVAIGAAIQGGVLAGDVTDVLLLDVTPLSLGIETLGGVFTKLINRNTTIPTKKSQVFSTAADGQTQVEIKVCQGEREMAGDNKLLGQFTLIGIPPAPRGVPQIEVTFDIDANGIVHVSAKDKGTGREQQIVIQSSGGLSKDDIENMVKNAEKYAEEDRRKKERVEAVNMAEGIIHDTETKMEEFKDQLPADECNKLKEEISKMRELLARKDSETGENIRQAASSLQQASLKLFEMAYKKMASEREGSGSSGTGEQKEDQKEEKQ
FYIYDTWVEWPPVVTV: the “phage ELISA signal ratio” value was 6.36.
On the same count and under the same terms, then ALEMTMEQWTYFLQEW, with 10.8.
Same read-out and setting: for VPWGDAQFSWPVEWMI the value was 8.49; for VMTLTELQDWLNAAYV, 15.
On the same count and under the same terms, then TVSVTNIDMDMLSFLL, with 15; and YQMTDWTTWEHFMHMT, with 6.13.
As for QVAMSEQSLNYFLTLL, the “phage ELISA signal ratio” value is 3.89.

In the next test the target is T2, HOMER1 1-163 WH1 (domain begin residue: …. The description is as above. A digest of the protocol: as §1
On to NWWHSDLQPPQEWQDE, for which the “phage ELISA signal ratio” value was determined as 4.77.
As for MEVMPPQGFQDAFLST, the “phage ELISA signal ratio” value stood at 4.78.

The target of another test is GNAI1 2-354 G-alpha (domain begin residue: 2, domain end residue: 354), P63096. The description is as above. A digest of the protocol:
as §1
As for SVPWYSEPWAIDMMSF, the “phage ELISA signal ratio” value is 49.6.
In the case of IVVGDWENEWFAHLVK, the “phage ELISA signal ratio” value was 4.48.
The same measure, in the same setting: for WWEAPWAMEMLDEETG the value was 16.6; for IPDWLVDYEWGQWVEG, 31.6; for YHDTGLSNEWFMIRYF, 18.
On the same count and under the same terms, for DAHWWEEPWFIKSQEE the value was 13.8.

A further test has as its target T3, GNA14 2-355 G-alpha (domain begin …. The test is described as above. The procedure, abridged: as §1
Turning to DGDVQKWGPYYSFTQQ, the “phage ELISA signal ratio” value came out at 28.9.

In the next test the target is HSPA8 394-614 HSP70 (domain begin residue: 394, domain end residue: 614), P11142. The test is described as above. A digest of the protocol:
as §1
As for PDVLQQLWEAMRSENW, the “phage ELISA signal ratio” value amounted to 20.4.
Still for that read-out and setting: for QHMHFVMLDEIMYGMW the value was 23.6; for YNELEPEVAAWWWQYV, 8.35.
The same measure, in the same setting: for DAEMQDFIMAWWPELV the value was 8.68; for SLDQSDIRHIFYWMEW, 10.4.

In a further test the target is T4, GNAQ 2-359 G-alpha (domain begin …. The test is described as above. The procedure, abridged: as §1
As for ITAEWQAREEYKLRVQ, the “phage ELISA signal ratio” value amounted to 29.2.
On the same count and under the same terms, for AWQISEEWKVREAYQQ the value was 25.5.

A further test concerns the target T5, HOMER2 1-111 WH1 (domain begin residue: …. The description is as above. The procedure, abridged:
as §1
In the case of SDWLSTVWEHPMDWGA, the “phage ELISA signal ratio” value turned out to be 13.5.
The same measure, in the same setting: then SHITLIHEPPYGWTTN, with 14.3; and WEEWTNWASPPHEYRF, with 10.2.
Still for that read-out and setting: then YRYIAEVPEQFVDMHR, with 15.5; and HWVIPWETVPAPHEFH, with 15.2; and WGSLDWEVALKPPVEF, with 17.9.

Another test deals with T6, HNF4A 148-377 Hormone_recep (domain …. The test is described as above. The procedure, abridged:
as §1
As to DWQGDHVHFWDLITME, the “phage ELISA signal ratio” value was 10.8.

For another test, the target named is T7, HOMER3 1-118 WH1 (domain begin residue: …. Described as above. A digest of the protocol:
as §1
Take RQYKWWEWLVVQQPKA: the “phage ELISA signal ratio” value worked out at 5.84.
Same read-out and setting: then TQAFQHDHFWESLVMF, with 4.73; and YHYIAEVPEQFVDMHR, with 10.5.

A further test has as its target HGS 1-154 VHS (domain begin residue: 1, domain end residue: 154), O14964. The test is described as above. A digest of the protocol:
as §1
Regarding PNHWFVIPIGEWYQKI, the “phage ELISA signal ratio” value was 15.9.
